Source: PubChem BioAssay
PNC assembly inh: perinucleolar compartment assembly inhibition; 140,000 tested, 3.1% active; PC3M PTB-GFP, PNC prevalence imaging, 16 h; active compounds read low; activity change (PNC), negative = inhibition, % at 10 µM; AID 2417;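 active means readout at or below -70, meaning at least 70% loss of cells showing the perinucleolar compartment, a nuclear body marking cancer cells; inconclusive means readout between -30 and a set limit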;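 further: plate controls were DMSO wells for no effect and camptothecin positive control wells for full effect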
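Read-out is percentage of cells bearing a perinucleolar compartment, from automated 20x imaging of fixed, Hoechst-stained PC3M PTB-GFP cells. Cells were seeded 4 h, then exposed 16 h to compound (23 nl of library stock) in duplicate plates.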
IMPase Li inh: membrane-permeable IMPase blocker, potentiated with lithium. CHO-M1 cells, IP1 TR-FRET (IP-One), carbachol + lithium. Potency, µM (series often up to 59.4 µM), for inactives: at the highest dose activity, negative = IMPase inhibition, usual class: inhibitors. 210,000 tested, 0.35% active. AID 1457;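 further: IP1 builds up when IMPase is blocked and the TR-FRET signal falls; potency means the concentration at half of the fitted maximal effect; plate controls were basal vehicle for no effect and high inhibitor control for full effect; nearly all actives have a fitted effect of over 50% in size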
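Readout is a homogeneous TR-FRET IP1 immunoassay (Ex 320, Em 665 and 620), where raised cytosolic IP1 lowers signal. Cells were CHO-M1 treated 30 min at 37C with test compounds plus a little lithium; AC50 values came from Hill-equation fitting.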
12-hLO inh: blocks human 12-lipoxygenase activity; 150,000 tested, 0.12% active; AID 1452; P18054; purified 12-hLO, xylenol orange hydroperoxide absorbance; Potency, µM (top dose mostly 57.1 µM), inactives show at the top dose activity change, negative = inhibition, hits mostly inhibitors; further: potency means the concentration at half of the fitted maximal effect; nearly all actives have a fitted effect of over 55% in size
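Purified human 12hLO (150 nM final) was preincubated with compounds for 15 min at room temperature in 25 mM Hepes pH 7.0, 0.01% Triton X-100, then reacted with 40 uM arachidonic acid for 30 min. Hydroperoxide was detected with ferrous iron/xylenol orange.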
HPGD block: blocks human HPGD enzyme activity. P15428. purified HPGD, NADH fluorescence kinetic, PGE2 substrate. Potency, µM, for the others: top-dose activity change, negative = inhibition, usual class: inhibitors. 150,000 tested, 4.3% active; active means well fitted inhibition curve with a large enough effect, not every such curve was filed as active; inconclusive means small, poorly fitted or top-dose-only effect, or another doubt; inactive means no such curve, though single readings can be large or run the other way; further: potency means the concentration at half of the fitted maximal effect
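20 nM HPGD preincubated 15 min at room temperature with compound in 50 mM Tris-HCl pH 8, 0.01% Tween 20. Started with 1 mM NAD+ and 30 uM prostaglandin E2; NADH fluorescence (360/450 nm) read 5 times over 30-s intervals, last minus first.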
15-hLO-2 inh: inhibitors of human 15-lipoxygenase 2 (ALOX15B) | O15296 | purified 15hLO-2, xylenol orange hydroperoxide absorbance | Potency, µM (titrated, usually from 57.1 µM), for inactives: top-dose activity change, negative = inhibition, usual class: inhibitors | 110,000 tested, 0.56% active | AID 881; further: potency means the concentration at half of the fitted maximal effect; nearly all actives have a fitted effect of over 60% in size
Target sequence (O15296 whole entry, looked up): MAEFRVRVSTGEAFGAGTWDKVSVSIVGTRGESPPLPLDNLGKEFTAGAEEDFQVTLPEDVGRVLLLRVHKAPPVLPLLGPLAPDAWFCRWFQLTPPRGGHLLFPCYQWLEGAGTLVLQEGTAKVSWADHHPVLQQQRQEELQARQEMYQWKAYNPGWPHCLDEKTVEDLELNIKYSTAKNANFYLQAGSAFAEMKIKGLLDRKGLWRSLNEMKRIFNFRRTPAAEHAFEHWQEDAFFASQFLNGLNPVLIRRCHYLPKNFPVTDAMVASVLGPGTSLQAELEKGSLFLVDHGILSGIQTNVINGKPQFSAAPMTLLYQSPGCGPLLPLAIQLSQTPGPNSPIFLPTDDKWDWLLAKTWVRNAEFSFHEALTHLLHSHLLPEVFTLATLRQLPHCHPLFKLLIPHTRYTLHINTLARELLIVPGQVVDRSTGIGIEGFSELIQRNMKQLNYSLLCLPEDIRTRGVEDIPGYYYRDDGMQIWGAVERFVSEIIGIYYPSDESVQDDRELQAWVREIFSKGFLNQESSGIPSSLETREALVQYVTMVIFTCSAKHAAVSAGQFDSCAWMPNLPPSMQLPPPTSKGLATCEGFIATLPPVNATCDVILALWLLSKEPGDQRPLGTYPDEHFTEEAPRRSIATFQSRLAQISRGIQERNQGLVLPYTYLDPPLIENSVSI
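Screening format was qHTS against 50 nM purified 15hLO-2 in Hepes pH 7.5 with detergent. Activity follows hydroperoxide formation from 45 uM arachidonic acid, measured as 573:405 nm absorbance ratio of the ferric-xylenol orange complex.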
IMPase cell inh: cell-permeable inhibitors of inositol monophosphatase (IMPase); CHO-M1 cells, IP1 accumulation, HTRF TR-FRET ratio; inhibition (IP1 accumulation), % at 46.1 µM; 120,000 tested, under 10 active; AID 901; active means well fitted curve in the direction sought with a large enough effect in the signal ratio, not every such curve was filed as active; inconclusive means small, poorly fitted or top-dose-only effect, or a change in a side signal; inactive means no such curve, though single readings can be large or run the other way; the % refers to the signal ratio;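 further: cells stimulated with carbachol in lithium chloride buffer; plate controls were DMSO basal wells for no effect and reference inhibitor wells for full effect; higher means more IMPase inhibition seen as more IP1 and lower FRET ratio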
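Measured: the HTRF emission ratio (665/620 nm) plus the 620 nm donor channel, each fitted to the Hill equation to give AC50. Cells were CHO-M1 given compounds up to 46 uM and a 30 min carbachol stimulation at 37C.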
Active calls of the source: *; ? = inconclusive; nt = no result shown; [ ] = dose if it differs, or a comment. This is a sample that favours compounds with a hit; in the whole collection about 5.3% have one here. Unless noted, the call rests on the fitted dose curve; in most records, active means well fitted curve in the direction sought with a large enough effect; inconclusive means small, poorly fitted or top-dose-only effect, or another doubt; inactive means no such curve, though single readings can be large; an effect the other way counts as inactive or inconclusive. Unless noted, on the % scale 0 is the no-effect control and ±100 the full control effect.

SMILES	PNC assembly inh	IMPase Li inh	12-hLO inh	HPGD block	15-hLO-2 inh	IMPase cell inh
O=C(CCCSc1nc(-c2ccco2)cc(C(F)(F)F)n1)Nc1ccc2c(c1)OCO2	13	3%[38.3 µM]	-23%	20µM*	6%	27
CN(C)c1ccc(/C=N/n2c(-c3cccnc3)n[nH]c2=S)cc1	nt	-3%	nt	nt	nt	nt
Cc1ccccc1NC(=O)c1cc(C(=O)c2cc(Cl)ccc2O)cn(-c2ccccc2C)c1=O	22	13%	-3%	10µM*	nt	nt
N#Cc1c(-c2ccc(C(F)(F)F)cc2)cc(-c2ccccc2)[nH]c1=S	-99*	-3%	-3%	-10%	nt	nt
Cc1cc(C)cc(-n2c(C)cc(C=C(C#N)C#N)c2C)c1	8	10µM*	4%	-15%	-6%	0
CCOC(=O)c1sc2nc(C3CC3)cc(-c3ccc(F)cc3)c2c1N	-5	11µM*	-11%	?	18%	-7
CC(=O)N1CCN(c2ccc([N+](=O)[O-])cc2)CC1	nt	15%	nt	nt	nt	nt
COCC(C)n1c(C)cc(C(=O)CSc2nc3ccccc3c(=O)[nH]2)c1C (stereo not drawn)	36	13%[38.3 µM]	-7%	32µM*	-7%	11
CCOC(=O)c1c(-c2ccc(F)cc2)csc1NC(=O)c1c(-c2ccccc2)noc1C	?	1%	-1%	?	nt	8
Cc1ccc(C(=O)CSc2nnc(-c3ccccc3)o2)cc1	-95*	2%	0%	-5%	nt	-3
CCCCNC(=O)/C(C#N)=C/c1cccnc1	-106*	-3%	0%	?	nt	nt
S=c1[nH]nc([C@@H]2C[C@H]2c2ccccc2)n1-c1ccccc1	?	-8%	-4%	25µM*	nt	nt
Cc1cc(SCC(=O)N/N=C/c2ccc(O)cc2O)c(C)cc1Br	?	35%[38.3 µM]	?	20µM*	9%	2
S=c1[nH]nc(COc2ccccc2)n1Cc1ccccc1	51	23%	-5%	?	nt	nt
CCSC1=C(C#N)C(c2ccc(OC)c(OC)c2)CC(=O)N1 (stereo not drawn)	?	26%[38.3 µM]	1%	2%	2%	7
Cc1cc(-c2ccc(N=Nc3ccc4c(S(=O)(=O)O)cc(S(=O)(=O)O)c(N)c4c3O)c(C)c2)ccc1N=Nc1ccc2c(S(=O)(=O)O)cc(S(=O)(=O)O)c(N)c2c1O	nt	272%	0%	5µM*	20µM*	?
S=c1[nH]nc(-c2cccc(Br)c2)o1	?	10µM*	4%	-22%	3%	?
CCOC(=O)c1c(NC(=O)COc2ccc(C(C)(C)C)cc2)sc2c1CCCC2	nt	nt	nt	nt	nt	-5
O=C(CCCSc1nc2ccccc2s1)Nc1nccs1	15	14%[38.3 µM]	10%	25µM*	57%	9
O=C(Nc1cc2c(cc1C(=O)c1ccc(Br)cc1)OCCO2)c1ccc(Cl)cc1	nt	nt	nt	nt	nt	-5
COC(=O)Cc1c(O)ccn(Cc2cccc3ccccc23)c1=O	45	-1%[38.3 µM]	3%	-6%	nt	13
Cc1ccc2nc(NC(=O)CSc3ncnc4c3oc3ccccc34)sc2c1	-108*	?	2%	-18%	-4%	-2
COCCCNC(=O)CN(c1cc(Cl)cc(Cl)c1)S(C)(=O)=O	-100*	9%	2%	-10%	nt	-5
c1ccc(C2=Nc3ccccc3SC2c2nc3ccccc3[nH]2)cc1 (stereo not drawn)	-3	6%[38.3 µM]	?	35µM*	25µM*	0
Cc1ccc(C=Nc2ccccc2C(N)=O)o1	-93*	-9%	2%	?	nt	nt
SMILES	PNC assembly inh	IMPase Li inh	12-hLO inh	HPGD block	15-hLO-2 inh	IMPase cell inh
CSc1ccccc1NC(=O)COc1ccc(Cl)cc1Cl	?	nt	-1%	nt	nt	3
CCOc1ccc(C(=S)N2CCCC2)cc1OC	-6	3%	-2%	-6%	nt	nt
Cc1cc(C)c(-c2c(O)c3cccc4c3n(c2=O)CCC4)c(C)c1	-100*	-4%	4%	?	nt	0
O=C(CSCC(=O)N1CCN(c2ccccc2)CC1)Nc1nc(-c2ccc(Cl)s2)cs1	-108*	35%[38.3 µM]	-9%	-18%	-7%	11
CCc1ccc(C(=O)NNC(=S)Nc2ccc(S(N)(=O)=O)cc2)s1	nt	5%	nt	nt	nt	nt
O=C1NC(=O)c2cc(Nc3ccccc3)c(Nc3ccccc3)cc21	nt	20%	-4%	?	-20%	12
COc1ccc(/C=C/C(=O)N2CCCc3ccccc32)cc1	?	9%	2%	11µM*	nt	nt
O=c1nc2n(c3c4c(sc13)CCC4)CCC2	23	38%[38.3 µM]	8%	-20%	6%	7
COc1ccc2[nH]c3c(=O)n4c(nc3c2c1)SCCC4	nt	2%	nt	nt	nt	nt
N#[N+]c1ccc(Nc2ccccc2)cc1	nt	1%	-3%[11.4 µM]	0%	-7%[11.4 µM]	nt
Cc1ccc(C)c(NC(=O)CCCCCCCCCCC2COCCO2)c1 (stereo not drawn)	?	15%	1%	-10%	nt	0
CCn1cc(C(C)NC(=O)COc2ccc(Cl)cc2C)c(C)n1 (stereo not drawn)	-95*	15%[38.3 µM]	-1%	-20%	-3%	2
CCN(CC)S(=O)(=O)c1ccc2oc(C(=O)N3CCOCC3)c(C)c2c1	?	14%[38.3 µM]	-2%	?	4%	-9
Cc1ccccc1NC(=O)CC1SCCNC1=O (stereo not drawn)	-92*	16%[38.3 µM]	4%	-14%	-6%	16
Cc1ccccc1C(=O)NNC(=O)/C=C/c1ccccc1	nt	-7%	nt	nt	nt	nt
Nc1nc2ccc(S(=O)(=O)N3CCCCC3)cc2s1	-13	32%[38.3 µM]	-21%	14µM*	-9%	?
COC(=O)NC(c1ccccc1)c1c[nH]c2ccccc12 (stereo not drawn)	nt	2%	5%	-5%	nt	nt
COC(=O)C1=C(C)C(c2cccs2)NC(=O)N1C (stereo not drawn)	-100*	8%	2%	-13%	nt	0
CCOc1ccc(N2C(=O)C(Cl)=C(Nc3ccccc3O)C2=O)cc1	-17	19%[38.3 µM]	-28%	25µM*	?	6
COc1ccc(-c2nc(NC(C)=O)sc2-c2ccc(OC)cc2)cc1	nt	-1%	nt	nt	nt	nt
